{
  "source": "PubChem BioAssay (NCATS)",
  "note": "Results filed as inconclusive are left out. A number with no mark means an inactive call. Activity calls are given as the source filed them. The call rests on the fitted dose curve; in most records, active means well fitted inhibition curve with a large enough effect; inconclusive means small, poorly fitted or top-dose-only effect; inactive means flat fitted curve, though single readings scatter. Potency means the concentration at half of the fitted maximal effect.",
  "data": [
    {"test_system": "ATS95", "assay": "qHTS profiling for inhibitors of Plasmodium falciparum proliferation (AID 504749); further: nearly all actives have a fitted effect of over 60% in size;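 on activity, negative = inhibition: 0% = DMSO vehicle and full inhibition = artemisinin control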", "details": "P. falciparum in erythrocytes, SYBR Green DNA, 72 h; series mostly up to 28.7 µM; activity, negative = inhibition: at the top concentration", "procedure,_shortened": "(§1)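 Parasite proliferation within erythrocytes, 72 h exposure. Endpoint: SYBR Green I fluorescence after overnight lysis at room temperature. Controls: 0.29 uM artemisinin, DMSO.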", "values": [
      {"smiles": "C=CCN1CCc2nc(N)sc2CC1", "activity, negative = inhibition": "-23.9%"},
      {"smiles": "CC1CCc2c(N3CCC(O)CC3)c(F)cc3c(=O)c(C(=O)O)cn1c23", "note": "(stereo not given)", "activity, negative = inhibition": "-27.4%"},
      {"smiles": "NS(=O)(=O)Cc1noc2ccccc12", "activity, negative = inhibition": "4.52%"},
      {"smiles": "CCCCc1cc2ccccc2c(OCCN(C)C)n1", "activity, negative = inhibition": "-18.9% [at 12.8 µM]"},
      {"smiles": "COc1ccc(C(Cl)=C(c2ccc(OC)cc2)c2ccc(OC)cc2)cc1", "Potency": "11.2 µM (active)"},
      {"smiles": "Cl/C(=C\\n1cncn1)c1ccc(Cl)cc1Cl", "activity, negative = inhibition": "7.92%"},
      {"smiles": "CCOCCn1c(N2CCCN(C)CC2)nc2ccccc21", "activity, negative = inhibition": "-20.9%"},
      {"smiles": "CCN(CC)CCOC(=O)C1(c2ccccc2)CCCC1", "activity, negative = inhibition": "-90.7%"},
      {"smiles": "CCC(C(=O)OCCOCCN(CC)CC)c1ccccc1", "note": "(stereo not given)", "activity, negative = inhibition": "-16.1%"},
      {"smiles": "C=C[C@@]1(C)CC(=O)[C@]2(O)[C@@]3(C)[C@@H](O)CCC(C)(C)[C@@H]3[C@H](O)[C@H](OC(C)=O)[C@@]2(C)O1", "activity, negative = inhibition": "-1.75%"},
      {"smiles": "CN(C)C(=O)Nc1ccc(Cl)c(Cl)c1", "activity, negative = inhibition": "-25%"},
      {"smiles": "C#C[C@]1(OC(C)=O)CC[C@H]2[C@@H]3CCC4=C/C(=N/O)CC[C@@H]4[C@H]3CC[C@@]21CC", "activity, negative = inhibition": "0.135%"},
      {"smiles": "CCC(CC)(CC(=O)Nc1cccc(/C=C/c2nc(C3CCC3)cs2)c1)C(=O)O", "activity, negative = inhibition": "-4.59%"},
      {"smiles": "NCCNc1cccc2ccccc12", "activity, negative = inhibition": "-21.4%"}
    ]},
    {"test_system": "C2A", "assay": "qHTS profiling for inhibitors of Plasmodium falciparum proliferation (AID 504749); further: nearly all actives have a fitted effect of over 60% in size;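 on activity, negative = inhibition: 0% = DMSO vehicle and full inhibition = artemisinin control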", "details": "P. falciparum in erythrocytes, SYBR Green DNA, 72 h; series mostly up to 28.7 µM; activity, negative = inhibition: at the top concentration", "procedure,_shortened": "as §1", "values": [
      {"smiles": "O=C(Oc1cccc2cccnc12)c1ccccc1", "activity, negative = inhibition": "0.771%"},
      {"smiles": "NC(=O)C1(N2CCCCC2)CCN(CCCC(=O)c2ccc(F)cc2)CC1", "activity, negative = inhibition": "-26.5%"},
      {"smiles": "CCOC(=O)C(C#N)=C(c1ccccc1)c1ccccc1", "activity, negative = inhibition": "1.63%"},
      {"smiles": "COc1ccc(CN(CCN(C)C)c2ncccn2)cc1", "activity, negative = inhibition": "-0.396%"},
      {"smiles": "CCCCC(CC)COC(=O)/C=C/c1ccc(OC)cc1", "note": "(stereo not given)", "activity, negative = inhibition": "-2.17%"},
      {"smiles": "CN(C)CCN1C(=O)c2ccccc2N(C)c2ccccc21", "activity, negative = inhibition": "-24.2%"},
      {"smiles": "COc1ccc2c(c1)c1c3n2CCN(C)C3=NCC1", "activity, negative = inhibition": "-6.06%"},
      {"smiles": "CN1CCN(C2=Nc3cc(F)ccc3Cc3ccccc32)CC1", "activity, negative = inhibition": "-19.4%"},
      {"smiles": "O=C1C(O)=C(O)C(=O)C(O)=C1O", "activity, negative = inhibition": "-9.09%"},
      {"smiles": "Cc1cc(-c2ccccc2)nnc1NCCN1CCOCC1", "activity, negative = inhibition": "-4.32%"},
      {"smiles": "COc1ccc(CCN(C)CCCN2CCc3cc(OC)c(OC)cc3CC2=O)cc1OC", "activity, negative = inhibition": "-8.96%"},
      {"smiles": "CC(C)=CCOc1ccc(/C=C/C(=O)c2ccc(OCC=C(C)C)cc2OCC(=O)O)cc1", "activity, negative = inhibition": "-3.4%"},
      {"smiles": "COc1ccc(C(=O)c2ccccc2)c(O)c1", "activity, negative = inhibition": "-12.6%"},
      {"smiles": "CCOC(=O)Nc1ccc2c(c1)N(C(=O)CCN1CCOCC1)c1ccccc1S2", "activity, negative = inhibition": "4.09% [at 12.8 µM]"},
      {"smiles": "CCCCNc1ccc(C(=O)OCCOCCOCCOCCOCCOCCOCCOCCOCCOC)cc1", "activity, negative = inhibition": "-8.47% [at 12.8 µM]"},
      {"smiles": "CN1CCC(OC(c2ccccc2)c2ccccc2)CC1", "activity, negative = inhibition": "-27.7% [at 12.8 µM]"},
      {"smiles": "NC(=O)n1c(O)c(C(=O)c2cccs2)c2cc(Cl)ccc21", "activity, negative = inhibition": "-2.81%"},
      {"smiles": "C=CCN1CCc2nc(N)sc2CC1", "activity, negative = inhibition": "0.544%"},
      {"smiles": "CC1CCc2c(N3CCC(O)CC3)c(F)cc3c(=O)c(C(=O)O)cn1c23", "note": "(stereo not given)", "activity, negative = inhibition": "-27.9%"},
      {"smiles": "NS(=O)(=O)Cc1noc2ccccc12", "activity, negative = inhibition": "2.04%"},
      {"smiles": "CCCCc1cc2ccccc2c(OCCN(C)C)n1", "activity, negative = inhibition": "1.4% [at 12.8 µM]"},
      {"smiles": "COc1ccc(C(Cl)=C(c2ccc(OC)cc2)c2ccc(OC)cc2)cc1", "Potency": "3.98 µM (active)"},
      {"smiles": "Cl/C(=C\\n1cncn1)c1ccc(Cl)cc1Cl", "activity, negative = inhibition": "-8.16%"},
      {"smiles": "CCOCCn1c(N2CCCN(C)CC2)nc2ccccc21", "activity, negative = inhibition": "-16.9%"},
      {"smiles": "CCN(CC)CCOC(=O)C1(c2ccccc2)CCCC1", "activity, negative = inhibition": "-35.3%"},
      {"smiles": "CCC(C(=O)OCCOCCN(CC)CC)c1ccccc1", "note": "(stereo not given)", "activity, negative = inhibition": "-10.4%"},
      {"smiles": "C=C[C@@]1(C)CC(=O)[C@]2(O)[C@@]3(C)[C@@H](O)CCC(C)(C)[C@@H]3[C@H](O)[C@H](OC(C)=O)[C@@]2(C)O1", "activity, negative = inhibition": "-16.2%"},
      {"smiles": "CCN(CC)CCOc1ccccc1C(=O)CCc1ccccc1", "activity, negative = inhibition": "-20.8%"},
      {"smiles": "CC(=O)OCC(=O)[C@H]1CC[C@H]2[C@@H]3CCC4=CC(=O)CC[C@]4(C)[C@H]3CC[C@]12C", "activity, negative = inhibition": "-6.05%"},
      {"smiles": "C#C[C@]1(OC(C)=O)CC[C@H]2[C@@H]3CCC4=C/C(=N/O)CC[C@@H]4[C@H]3CC[C@@]21CC", "activity, negative = inhibition": "-9.7%"},
      {"smiles": "CCC(CC)(CC(=O)Nc1cccc(/C=C/c2nc(C3CCC3)cs2)c1)C(=O)O", "activity, negative = inhibition": "-6.96%"},
      {"smiles": "NCCNc1cccc2ccccc12", "activity, negative = inhibition": "-4.97%"}
    ]},
    {"test_system": "CP185", "assay": "qHTS profiling for inhibitors of Plasmodium falciparum proliferation (AID 504749); further: nearly all actives have a fitted effect of over 60% in size;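 on activity, negative = inhibition: 0% = DMSO vehicle and full inhibition = artemisinin control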", "details": "P. falciparum in erythrocytes, SYBR Green DNA, 72 h; series mostly up to 28.7 µM; activity, negative = inhibition: at the top concentration", "procedure,_shortened": "as §1", "values": [
      {"smiles": "O=C(Oc1cccc2cccnc12)c1ccccc1", "activity, negative = inhibition": "-1.7%"},
      {"smiles": "NC(=O)C1(N2CCCCC2)CCN(CCCC(=O)c2ccc(F)cc2)CC1", "activity, negative = inhibition": "-29.7%"},
      {"smiles": "CCOC(=O)C(C#N)=C(c1ccccc1)c1ccccc1", "activity, negative = inhibition": "1.57%"},
      {"smiles": "COc1ccc(CN(CCN(C)C)c2ncccn2)cc1", "activity, negative = inhibition": "-4.49%"},
      {"smiles": "CCCCC(CC)COC(=O)/C=C/c1ccc(OC)cc1", "note": "(stereo not given)", "activity, negative = inhibition": "2%"},
      {"smiles": "COc1ccc2c(c1)c1c3n2CCN(C)C3=NCC1", "activity, negative = inhibition": "-8.41%"},
      {"smiles": "CN1CCN(C2=Nc3cc(F)ccc3Cc3ccccc32)CC1", "activity, negative = inhibition": "-17%"},
      {"smiles": "O=C1C(O)=C(O)C(=O)C(O)=C1O", "activity, negative = inhibition": "5.47%"},
      {"smiles": "Cc1cc(-c2ccccc2)nnc1NCCN1CCOCC1", "activity, negative = inhibition": "-0.0294%"},
      {"smiles": "COc1ccc(CCN(C)CCCN2CCc3cc(OC)c(OC)cc3CC2=O)cc1OC", "activity, negative = inhibition": "-21%"},
      {"smiles": "CC(C)=CCOc1ccc(/C=C/C(=O)c2ccc(OCC=C(C)C)cc2OCC(=O)O)cc1", "activity, negative = inhibition": "3.12%"},
      {"smiles": "COc1ccc(C(=O)c2ccccc2)c(O)c1", "activity, negative = inhibition": "6.58%"},
      {"smiles": "CCOC(=O)Nc1ccc2c(c1)N(C(=O)CCN1CCOCC1)c1ccccc1S2", "activity, negative = inhibition": "-0.631% [at 12.8 µM]"},
      {"smiles": "O=C(CCN1CCN2CCCC2C1)N1c2ccccc2Sc2ccc(Cl)cc21", "note": "(stereo not given)", "activity, negative = inhibition": "-24.1%"},
      {"smiles": "CCCCNc1ccc(C(=O)OCCOCCOCCOCCOCCOCCOCCOCCOCCOC)cc1", "activity, negative = inhibition": "-2.46% [at 12.8 µM]"},
      {"smiles": "NC(=O)n1c(O)c(C(=O)c2cccs2)c2cc(Cl)ccc21", "activity, negative = inhibition": "12.7%"},
      {"smiles": "C=CCN1CCc2nc(N)sc2CC1", "activity, negative = inhibition": "-10.7%"},
      {"smiles": "NS(=O)(=O)Cc1noc2ccccc12", "activity, negative = inhibition": "0.922%"},
      {"smiles": "CCCCc1cc2ccccc2c(OCCN(C)C)n1", "activity, negative = inhibition": "-10.1% [at 12.8 µM]"},
      {"smiles": "Cl/C(=C\\n1cncn1)c1ccc(Cl)cc1Cl", "activity, negative = inhibition": "3.17%"},
      {"smiles": "CCOCCn1c(N2CCCN(C)CC2)nc2ccccc21", "activity, negative = inhibition": "-14.5%"},
      {"smiles": "CCN(CC)CCOC(=O)C1(c2ccccc2)CCCC1", "Potency": "11.2 µM (active)"},
      {"smiles": "CCC(C(=O)OCCOCCN(CC)CC)c1ccccc1", "note": "(stereo not given)", "activity, negative = inhibition": "-11.5%"},
      {"smiles": "C=C[C@@]1(C)CC(=O)[C@]2(O)[C@@]3(C)[C@@H](O)CCC(C)(C)[C@@H]3[C@H](O)[C@H](OC(C)=O)[C@@]2(C)O1", "activity, negative = inhibition": "2.96%"},
      {"smiles": "CC(=O)OCC(=O)[C@H]1CC[C@H]2[C@@H]3CCC4=CC(=O)CC[C@]4(C)[C@H]3CC[C@]12C", "activity, negative = inhibition": "3.98%"},
      {"smiles": "CN(C)C(=O)Nc1ccc(Cl)c(Cl)c1", "activity, negative = inhibition": "-18.4%"},
      {"smiles": "C#C[C@]1(OC(C)=O)CC[C@H]2[C@@H]3CCC4=C/C(=N/O)CC[C@@H]4[C@H]3CC[C@@]21CC", "activity, negative = inhibition": "4.49%"},
      {"smiles": "CCC(CC)(CC(=O)Nc1cccc(/C=C/c2nc(C3CCC3)cs2)c1)C(=O)O", "activity, negative = inhibition": "12.1%"},
      {"smiles": "NCCNc1cccc2ccccc12", "activity, negative = inhibition": "-13.4%"}
    ]}
  ]
}
